Among the data in publication PMC7862700, “An all-to-all approach to the identification of sequence-specific readers for epigenetic DNA modifications on cytosine” are binding signal values, retold here.

What all share (test): DAPPL (digital affinity profiling via proximity ligation, sequencing); 10 mM Tris-HCl pH 7.5, 50 mM NaCl, 1 mM DTT, 4% glycerol, room temperature, 30 min; GST-TFs on glutathione beads, 16-mer random dsDNA library, 0.1% formaldehyde crosslink after washing; high values mean tight binding
For assay [1], the target named is T1, FLI1 (Homo sapiens, UniProt Q01543 1-452).
T1 sequence: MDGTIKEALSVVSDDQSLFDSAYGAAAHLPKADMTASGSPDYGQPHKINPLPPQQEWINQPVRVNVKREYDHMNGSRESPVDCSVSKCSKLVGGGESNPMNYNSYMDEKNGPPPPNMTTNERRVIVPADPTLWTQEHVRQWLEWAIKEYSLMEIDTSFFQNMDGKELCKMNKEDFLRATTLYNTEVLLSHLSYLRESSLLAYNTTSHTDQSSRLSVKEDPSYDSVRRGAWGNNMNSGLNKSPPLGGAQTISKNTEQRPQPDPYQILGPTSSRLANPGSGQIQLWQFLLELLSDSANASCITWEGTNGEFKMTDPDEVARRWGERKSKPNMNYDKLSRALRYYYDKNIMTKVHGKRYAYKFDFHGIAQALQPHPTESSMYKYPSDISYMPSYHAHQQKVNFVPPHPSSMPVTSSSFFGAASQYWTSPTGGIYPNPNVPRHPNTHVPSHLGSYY
The following applies: protein: recombinant; tags: N-terminal GST; dsDNA, one strand shown. The method, boiled down: (§1)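 Binding signal is given per hexamer as its read frequency for a factor divided by its frequency in the tag-only sample. GST-fused human transcription factors were expressed in yeast, captured on glutathione beads, barcoded with DNA and pooled with that sample, then incubated with 200 nmole of a 16-mer random double-stranded DNA library in Tris/NaCl/DTT/glycerol buffer for 30 min at room temperature. The pools were then washed, crosslinked, proximity-ligated, amplified by PCR and sequenced on an Illumina NextSeq500.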

For assay [2], the target named is T2, ELK1 (Homo sapiens, UniProt P19419 1-428).
T2 sequence: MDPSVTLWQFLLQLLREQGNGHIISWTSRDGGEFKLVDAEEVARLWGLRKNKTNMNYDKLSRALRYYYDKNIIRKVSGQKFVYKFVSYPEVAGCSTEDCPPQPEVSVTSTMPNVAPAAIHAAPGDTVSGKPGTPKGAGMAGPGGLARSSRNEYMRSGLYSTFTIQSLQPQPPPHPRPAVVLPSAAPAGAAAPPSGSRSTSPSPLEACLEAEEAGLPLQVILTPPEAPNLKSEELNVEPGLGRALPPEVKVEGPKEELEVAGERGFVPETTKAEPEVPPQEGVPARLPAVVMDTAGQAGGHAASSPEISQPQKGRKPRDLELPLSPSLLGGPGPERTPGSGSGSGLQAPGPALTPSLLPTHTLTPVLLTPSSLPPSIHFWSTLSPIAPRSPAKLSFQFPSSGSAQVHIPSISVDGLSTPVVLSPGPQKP
The note with it: protein: recombinant; tags: N-terminal GST; dsDNA, one strand shown. The method, boiled down:
as §1

Assay [3] deals with T3, GABPA (Homo sapiens, UniProt Q06546 1-454).
T3 sequence: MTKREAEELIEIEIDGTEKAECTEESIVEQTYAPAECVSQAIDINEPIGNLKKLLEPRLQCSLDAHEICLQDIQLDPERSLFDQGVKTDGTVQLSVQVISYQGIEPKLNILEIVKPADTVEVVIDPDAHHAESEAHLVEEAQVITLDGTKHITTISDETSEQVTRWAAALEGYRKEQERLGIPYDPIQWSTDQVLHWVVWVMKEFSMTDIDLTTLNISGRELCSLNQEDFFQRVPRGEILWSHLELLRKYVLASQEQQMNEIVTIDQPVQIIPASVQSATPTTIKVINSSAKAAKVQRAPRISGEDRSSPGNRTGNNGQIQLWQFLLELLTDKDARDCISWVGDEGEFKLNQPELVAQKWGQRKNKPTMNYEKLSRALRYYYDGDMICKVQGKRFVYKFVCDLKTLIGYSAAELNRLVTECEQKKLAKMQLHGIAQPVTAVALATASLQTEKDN
The following applies: protein: recombinant; tags: N-terminal GST; dsDNA, one strand shown. The method, boiled down: as §1

In assay [4] the target is T4, ERG (Homo sapiens, UniProt P11308 1-479).
T4 sequence: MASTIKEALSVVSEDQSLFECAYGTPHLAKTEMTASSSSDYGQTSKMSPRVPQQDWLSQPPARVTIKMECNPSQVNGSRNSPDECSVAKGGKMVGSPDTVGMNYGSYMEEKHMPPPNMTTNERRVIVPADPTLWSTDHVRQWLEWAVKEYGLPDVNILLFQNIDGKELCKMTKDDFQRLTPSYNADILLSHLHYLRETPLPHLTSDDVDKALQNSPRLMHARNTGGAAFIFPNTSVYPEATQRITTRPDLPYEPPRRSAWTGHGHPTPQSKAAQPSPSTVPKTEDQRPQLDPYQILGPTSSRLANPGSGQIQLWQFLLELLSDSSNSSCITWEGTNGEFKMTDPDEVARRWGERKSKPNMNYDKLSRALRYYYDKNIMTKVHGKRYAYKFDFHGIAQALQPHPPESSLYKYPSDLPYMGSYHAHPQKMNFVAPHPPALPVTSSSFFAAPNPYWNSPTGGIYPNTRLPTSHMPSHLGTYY
The following applies: protein: recombinant; tags: N-terminal GST; dsDNA, one strand shown. In short, it runs like this: as §1

Assay [5] has as its target ELF1 (Homo sapiens, UniProt P32519 1-619). The note with it: protein: recombinant; tags: N-terminal GST; dsDNA, one strand shown. The method, boiled down:
as §1

In assay [6] the target is T5, EHF (Homo sapiens, UniProt Q9NZC4 1-300).
T5 sequence: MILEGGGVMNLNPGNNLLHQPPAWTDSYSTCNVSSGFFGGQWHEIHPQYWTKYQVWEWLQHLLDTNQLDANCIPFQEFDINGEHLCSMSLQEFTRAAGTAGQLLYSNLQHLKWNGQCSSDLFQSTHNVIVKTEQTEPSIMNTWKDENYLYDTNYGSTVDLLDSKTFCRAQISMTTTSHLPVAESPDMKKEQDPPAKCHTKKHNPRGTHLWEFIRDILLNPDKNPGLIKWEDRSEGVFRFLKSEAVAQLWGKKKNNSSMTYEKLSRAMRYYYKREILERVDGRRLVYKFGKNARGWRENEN
The note with it: protein: recombinant; tags: N-terminal GST; dsDNA, one strand shown. In short, it runs like this:
as §1

The target of assay [7] is SPI1 (Homo sapiens, UniProt P17947 1-270). The following applies: protein: recombinant; tags: N-terminal GST; dsDNA, one strand shown. In short, it runs like this: as §1
Assay [8] addresses SPIB (Homo sapiens, UniProt Q01892 1-262). The note with it: protein: recombinant; tags: N-terminal GST; dsDNA, one strand shown. In short, it runs like this:
as §1

Assay [9] has as its target T6, ELK3 (Homo sapiens, UniProt P41970 1-407).
T6 sequence: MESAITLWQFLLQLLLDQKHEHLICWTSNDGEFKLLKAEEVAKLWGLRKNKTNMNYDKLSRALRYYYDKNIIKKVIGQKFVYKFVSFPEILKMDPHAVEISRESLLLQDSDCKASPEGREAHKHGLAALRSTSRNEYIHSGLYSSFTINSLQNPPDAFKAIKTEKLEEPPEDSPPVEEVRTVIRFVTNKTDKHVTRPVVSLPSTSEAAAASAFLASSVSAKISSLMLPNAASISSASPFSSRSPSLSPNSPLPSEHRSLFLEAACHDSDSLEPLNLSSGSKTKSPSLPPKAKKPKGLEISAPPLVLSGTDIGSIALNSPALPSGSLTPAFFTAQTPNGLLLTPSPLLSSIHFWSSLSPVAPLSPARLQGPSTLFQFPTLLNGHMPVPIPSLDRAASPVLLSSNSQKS
The following applies: protein: recombinant; tags: N-terminal GST; dsDNA, one strand shown. In short, it runs like this:
as §1

Assay [10] has as its target T7, FEV (Homo sapiens, UniProt Q99581 1-238).
T7 sequence: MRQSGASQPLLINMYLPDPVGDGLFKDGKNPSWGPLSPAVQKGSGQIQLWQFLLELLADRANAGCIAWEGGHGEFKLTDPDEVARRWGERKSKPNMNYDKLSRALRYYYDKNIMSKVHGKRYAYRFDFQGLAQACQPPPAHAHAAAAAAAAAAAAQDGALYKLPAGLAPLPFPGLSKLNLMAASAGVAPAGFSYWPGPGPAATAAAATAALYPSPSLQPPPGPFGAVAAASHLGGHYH
The following applies: protein: recombinant; tags: N-terminal GST; dsDNA, one strand shown. In short, it runs like this: as §1

Assay [11] addresses ETV5 (Homo sapiens, UniProt P41161 1-510). The note with it: protein: recombinant; tags: N-terminal GST; dsDNA, one strand shown. The method, boiled down:
as §1

Assay [12] concerns the target HSF1 (Homo sapiens, UniProt Q00613 1-529). The note with it: protein: recombinant; tags: N-terminal GST; chain copies: 3; dsDNA, one strand shown. In short, it runs like this:
as §1

The target in assay [13] is T8, SPIC (Homo sapiens, UniProt Q8N5J4 1-248).
T8 sequence: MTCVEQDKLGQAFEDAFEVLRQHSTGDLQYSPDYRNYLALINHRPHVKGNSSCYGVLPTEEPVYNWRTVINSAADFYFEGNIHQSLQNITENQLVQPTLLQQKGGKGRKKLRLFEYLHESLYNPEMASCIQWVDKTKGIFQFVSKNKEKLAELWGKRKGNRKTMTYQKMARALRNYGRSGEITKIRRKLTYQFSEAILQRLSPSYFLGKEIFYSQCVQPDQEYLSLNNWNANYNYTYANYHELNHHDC
The following applies: protein: recombinant; tags: N-terminal GST; dsDNA, one strand shown. In short, it runs like this: as §1

Assay [14] concerns the target ELF4 (Homo sapiens, UniProt Q99607 1-663). The following applies: protein: recombinant; tags: N-terminal GST; dsDNA, one strand shown. In short, it runs like this: as §1
In assay [15] the target is T9, ELK4 (Homo sapiens, UniProt P28324-2 1-405).
T9 sequence: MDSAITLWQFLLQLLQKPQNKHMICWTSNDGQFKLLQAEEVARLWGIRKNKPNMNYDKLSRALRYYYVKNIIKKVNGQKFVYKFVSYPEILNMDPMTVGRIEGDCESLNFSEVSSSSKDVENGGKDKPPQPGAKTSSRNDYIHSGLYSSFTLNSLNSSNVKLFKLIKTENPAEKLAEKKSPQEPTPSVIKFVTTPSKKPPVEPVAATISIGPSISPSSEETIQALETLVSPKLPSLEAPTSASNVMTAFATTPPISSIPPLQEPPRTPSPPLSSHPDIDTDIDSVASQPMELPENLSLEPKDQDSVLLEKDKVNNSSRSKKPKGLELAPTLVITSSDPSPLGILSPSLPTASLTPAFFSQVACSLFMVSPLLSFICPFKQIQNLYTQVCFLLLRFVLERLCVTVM
The following applies: protein: recombinant; tags: N-terminal GST; dsDNA, one strand shown. In short, it runs like this: as §1

Assay [16] has as its target T10, ETV2 (Homo sapiens, UniProt O00321 1-342).
T10 sequence: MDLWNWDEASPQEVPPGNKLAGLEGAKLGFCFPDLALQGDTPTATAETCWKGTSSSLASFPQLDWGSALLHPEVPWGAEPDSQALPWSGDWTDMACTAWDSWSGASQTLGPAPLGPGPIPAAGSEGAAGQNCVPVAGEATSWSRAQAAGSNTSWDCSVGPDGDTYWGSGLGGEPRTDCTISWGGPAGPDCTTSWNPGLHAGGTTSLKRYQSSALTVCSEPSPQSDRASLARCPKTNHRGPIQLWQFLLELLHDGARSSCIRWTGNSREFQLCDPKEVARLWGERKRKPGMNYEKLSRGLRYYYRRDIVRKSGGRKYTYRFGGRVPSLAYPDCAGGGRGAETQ
The note with it: protein: recombinant; tags: N-terminal GST; dsDNA, one strand shown. The method, boiled down:
as §1

Assay [17] concerns the target T11, ELF3 (Homo sapiens, UniProt P78545 1-371).
T11 sequence: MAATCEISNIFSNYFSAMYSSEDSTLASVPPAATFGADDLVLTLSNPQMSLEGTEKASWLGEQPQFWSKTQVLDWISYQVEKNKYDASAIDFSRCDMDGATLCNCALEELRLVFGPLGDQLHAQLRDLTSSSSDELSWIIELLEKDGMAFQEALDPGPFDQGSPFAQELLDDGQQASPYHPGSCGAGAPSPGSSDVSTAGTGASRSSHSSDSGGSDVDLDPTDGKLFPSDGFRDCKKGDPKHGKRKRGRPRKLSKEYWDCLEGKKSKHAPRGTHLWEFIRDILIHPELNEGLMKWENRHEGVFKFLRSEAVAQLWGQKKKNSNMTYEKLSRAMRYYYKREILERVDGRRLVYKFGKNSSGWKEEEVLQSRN
The following applies: protein: recombinant; tags: N-terminal GST; dsDNA, one strand shown. The method, boiled down: as §1

The target in assay [18] is CRX (Homo sapiens, UniProt O43186 1-299). The note with it: protein: recombinant; tags: N-terminal GST; dsDNA, one strand shown. The method, boiled down: as §1
For assay [19], the target named is ETV1 (Homo sapiens, UniProt P50549 1-477). The note with it: protein: recombinant; tags: N-terminal GST; dsDNA, one strand shown. The method, boiled down:
as §1

Sequence of HSF1 (Q00613 whole entry): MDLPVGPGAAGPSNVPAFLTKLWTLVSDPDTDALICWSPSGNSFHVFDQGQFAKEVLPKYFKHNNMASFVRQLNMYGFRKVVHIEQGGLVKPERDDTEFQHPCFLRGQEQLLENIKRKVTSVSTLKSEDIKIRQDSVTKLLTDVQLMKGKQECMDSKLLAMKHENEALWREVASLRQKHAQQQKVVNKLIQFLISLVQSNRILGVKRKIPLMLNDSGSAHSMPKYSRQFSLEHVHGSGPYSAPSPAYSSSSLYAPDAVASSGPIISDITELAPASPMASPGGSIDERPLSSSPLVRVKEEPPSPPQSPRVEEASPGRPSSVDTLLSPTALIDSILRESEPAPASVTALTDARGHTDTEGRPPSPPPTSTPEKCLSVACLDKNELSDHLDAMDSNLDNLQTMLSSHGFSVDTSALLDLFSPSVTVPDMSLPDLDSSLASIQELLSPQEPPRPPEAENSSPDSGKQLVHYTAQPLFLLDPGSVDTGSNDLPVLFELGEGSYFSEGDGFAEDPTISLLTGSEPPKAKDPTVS
Sequence of ELF1 (P32519 whole entry): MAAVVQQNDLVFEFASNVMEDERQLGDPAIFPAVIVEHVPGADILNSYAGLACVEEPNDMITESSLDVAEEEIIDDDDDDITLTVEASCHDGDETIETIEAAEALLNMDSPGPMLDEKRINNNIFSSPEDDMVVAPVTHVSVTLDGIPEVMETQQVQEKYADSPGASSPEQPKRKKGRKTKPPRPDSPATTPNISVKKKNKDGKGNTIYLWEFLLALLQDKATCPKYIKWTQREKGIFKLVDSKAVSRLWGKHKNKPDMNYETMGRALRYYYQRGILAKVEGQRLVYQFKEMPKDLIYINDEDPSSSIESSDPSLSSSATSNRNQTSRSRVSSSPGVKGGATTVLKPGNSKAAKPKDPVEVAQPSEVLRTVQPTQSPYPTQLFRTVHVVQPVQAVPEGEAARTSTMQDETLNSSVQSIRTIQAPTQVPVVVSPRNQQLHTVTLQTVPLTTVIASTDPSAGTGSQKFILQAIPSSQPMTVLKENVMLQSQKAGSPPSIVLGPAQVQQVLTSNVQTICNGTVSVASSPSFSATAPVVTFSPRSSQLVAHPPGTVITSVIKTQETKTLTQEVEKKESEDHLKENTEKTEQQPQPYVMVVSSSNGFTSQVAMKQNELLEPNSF
Sequence of SPIB (Q01892 whole entry): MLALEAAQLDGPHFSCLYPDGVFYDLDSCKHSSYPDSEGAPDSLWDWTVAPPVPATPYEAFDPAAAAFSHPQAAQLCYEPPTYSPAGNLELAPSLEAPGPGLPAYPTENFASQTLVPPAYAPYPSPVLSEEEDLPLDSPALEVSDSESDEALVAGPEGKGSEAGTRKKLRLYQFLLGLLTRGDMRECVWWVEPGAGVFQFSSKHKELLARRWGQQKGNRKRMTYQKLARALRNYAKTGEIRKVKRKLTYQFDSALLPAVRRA
Sequence of CRX (O43186 whole entry): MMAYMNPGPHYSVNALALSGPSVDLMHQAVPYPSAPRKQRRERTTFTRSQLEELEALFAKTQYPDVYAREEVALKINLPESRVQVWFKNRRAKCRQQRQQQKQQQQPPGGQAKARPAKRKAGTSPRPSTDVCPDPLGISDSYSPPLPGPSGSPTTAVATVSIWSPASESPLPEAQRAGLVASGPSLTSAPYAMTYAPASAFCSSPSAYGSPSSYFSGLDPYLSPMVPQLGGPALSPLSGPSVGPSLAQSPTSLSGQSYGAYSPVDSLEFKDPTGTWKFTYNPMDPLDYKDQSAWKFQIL
Sequence of ELF4 (Q99607 whole entry): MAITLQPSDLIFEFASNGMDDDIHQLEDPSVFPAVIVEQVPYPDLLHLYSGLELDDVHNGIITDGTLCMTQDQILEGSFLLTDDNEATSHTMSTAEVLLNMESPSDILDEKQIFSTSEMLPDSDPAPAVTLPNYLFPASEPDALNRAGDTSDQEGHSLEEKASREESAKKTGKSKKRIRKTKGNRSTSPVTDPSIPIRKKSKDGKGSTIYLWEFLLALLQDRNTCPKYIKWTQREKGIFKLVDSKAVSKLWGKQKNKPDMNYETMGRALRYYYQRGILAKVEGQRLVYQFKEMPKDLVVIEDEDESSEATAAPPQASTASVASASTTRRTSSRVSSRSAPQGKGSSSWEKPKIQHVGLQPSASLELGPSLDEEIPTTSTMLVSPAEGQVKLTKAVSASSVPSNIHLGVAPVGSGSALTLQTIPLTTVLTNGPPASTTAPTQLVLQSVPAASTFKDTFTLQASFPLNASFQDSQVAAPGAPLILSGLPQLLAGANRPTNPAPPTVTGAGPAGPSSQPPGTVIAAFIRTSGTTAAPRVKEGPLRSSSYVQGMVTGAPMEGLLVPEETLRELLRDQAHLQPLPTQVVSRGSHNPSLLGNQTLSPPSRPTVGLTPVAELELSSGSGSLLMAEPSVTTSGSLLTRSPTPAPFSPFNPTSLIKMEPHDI
Sequence of ETV1 (P50549 whole entry): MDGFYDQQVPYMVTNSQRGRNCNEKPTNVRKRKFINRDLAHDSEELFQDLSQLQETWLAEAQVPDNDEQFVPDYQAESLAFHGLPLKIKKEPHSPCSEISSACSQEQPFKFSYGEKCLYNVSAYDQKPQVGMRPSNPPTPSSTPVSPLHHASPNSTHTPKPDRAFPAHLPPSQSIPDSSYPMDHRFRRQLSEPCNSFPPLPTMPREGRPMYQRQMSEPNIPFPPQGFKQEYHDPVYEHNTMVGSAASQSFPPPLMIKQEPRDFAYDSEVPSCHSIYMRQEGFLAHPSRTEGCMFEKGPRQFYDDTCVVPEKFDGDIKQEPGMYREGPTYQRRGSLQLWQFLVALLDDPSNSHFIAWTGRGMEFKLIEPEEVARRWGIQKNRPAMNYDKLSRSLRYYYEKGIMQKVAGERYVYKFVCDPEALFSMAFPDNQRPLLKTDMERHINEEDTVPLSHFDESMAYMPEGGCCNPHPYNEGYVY
Sequence of ETV5 (P41161 whole entry): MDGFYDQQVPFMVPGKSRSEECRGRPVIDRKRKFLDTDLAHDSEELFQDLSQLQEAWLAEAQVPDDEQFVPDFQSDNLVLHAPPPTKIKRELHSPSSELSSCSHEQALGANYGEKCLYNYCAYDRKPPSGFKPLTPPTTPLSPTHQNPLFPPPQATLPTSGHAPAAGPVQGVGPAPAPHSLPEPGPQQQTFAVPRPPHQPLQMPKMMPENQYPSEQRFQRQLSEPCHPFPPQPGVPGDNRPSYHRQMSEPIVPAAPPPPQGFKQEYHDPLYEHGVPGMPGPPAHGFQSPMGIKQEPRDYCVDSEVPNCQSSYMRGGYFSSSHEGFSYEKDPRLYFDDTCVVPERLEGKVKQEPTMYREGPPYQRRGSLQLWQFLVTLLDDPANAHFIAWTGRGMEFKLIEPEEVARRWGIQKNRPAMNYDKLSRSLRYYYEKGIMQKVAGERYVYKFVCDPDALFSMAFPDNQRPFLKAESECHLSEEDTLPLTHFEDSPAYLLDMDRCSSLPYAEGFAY

In the case of GGCCTA, the binding signal in assay [1] was 1.15 fold enrichment (6-mer frequency, TF over GST control); in assay [2] it was 1.22 fold enrichment (6-mer frequency, TF over GST control); in assay [3], 1.31 fold enrichment (6-mer frequency, TF over GST control); in assay [4], 1.37 fold enrichment (6-mer frequency, TF over GST control); in [5], 1.3 fold enrichment (6-mer frequency, TF over GST control); in assay [6], 1.23 fold enrichment (6-mer frequency, TF over GST control). In addition, the binding signal in assay [7] was 1.03 fold enrichment (6-mer frequency, TF over GST control); in assay [8], 1.04 fold enrichment (6-mer frequency, TF over GST control); in assay [9] it was 1.1 fold enrichment (6-mer frequency, TF over GST control); in assay [10], 1.19 fold enrichment (6-mer frequency, TF over GST control); in [11], 1.22 fold enrichment (6-mer frequency, TF over GST control); in assay [12], 1.33 fold enrichment (6-mer frequency, TF over GST control). For the same sequence, the binding signal in assay [13] is 1.1 fold enrichment (6-mer frequency, TF over GST control); in assay [14], 1.25 fold enrichment (6-mer frequency, TF over GST control); in [15], 1.25 fold enrichment (6-mer frequency, TF over GST control); in [16], 1.14 fold enrichment (6-mer frequency, TF over GST control); in assay [17], 1.22 fold enrichment (6-mer frequency, TF over GST control); in [18], 1.39 fold enrichment (6-mer frequency, TF over GST control). The binding signal in assay [19] is 1.2 fold enrichment (6-mer frequency, TF over GST control).
